Rows were chosen to be rich in hits. Some 3% of all compounds tested hit in one or more screens of this group.
OvCa metastasis – Primary qHTS assay for Inhibitors of ovarian cancer metastasis using an organotypic tumor microenvironment (TME) model. SKOV3ip1-GFP adhesion/invasion on 3D omental model, fluorescence. Potency, µM (doses to about 45.8 µM), for the others: top-dose activity change, negative = inhibition, hits mostly inhibitors. actives 0.1% (n = 46,000);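 note: plate controls were DMSO wells for no effect and tomatine positive control wells for full effect; nearly all actives have a fitted effect of over 65% in size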
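Adhesion/invasion was scored as fixed GFP-labeled SKOV3ip1 cell counts (488/509 nm), normalized to DMSO and tomatine controls. Cancer cells in serum-free medium, with four compound doses (0.36-46 umol/L), sat 2 hr at RT then 16 hr at 37 C on a 48 hr fibroblast/mesothelial/ECM culture.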
mTORC1 inh – Acumen qHTS Assay for Inhibitors of the mTORC1 Signaling Pathway in MEF (Tsc2-/-, p53-/-) Cells: Sytravon; actives 0.78% (n = 44,000); AID 493208, 2011; Potency, µM (titrated, usually from 38.3 µM), for the others: at the top dose activity change, negative = inhibition, actives largely listed as inhibitors; Tsc2-/- p53-/- MEF, phospho-rpS6 immunofluorescence/PI, 24 h;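 note: plate controls were DMSO for no effect and rapamycin for full effect; nearly all actives have a fitted effect of over 50% in size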
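Tsc2-/-, p53-/- MEFs (empty-vector stable line) in DMEM + 10% FBS were treated with compounds 24 h at 37 degree Celsius, fixed, and immunostained for phospho-rpS6 (Alexa-488) with propidium iodide counterstain. Laser-scanning cytometry gave % positive cells, normalized against 7.5 nM rapamycin and DMSO.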
p53null 32C tox – qHTS Screen for Compounds that Selectively Target Cancer Cells with p53 Mutations: Cytotoxicity of p53 Null Cells at the Permissive Temperature; H1299-neo p53 null cells, ATP luminescence, 24 h, 32C; Potency, µM (highest dose often 46.1 µM), for inactives: at the highest dose activity change, negative = cytotoxicity, usual class: cytotoxic; actives 0.62% (n = 55,000);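 note: 0% = DMSO only and -100% = full killing by 100 µM tamoxifen; nearly all actives have a fitted effect of over 55% in size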
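Luminescent ATP readout gave cell viability of p53-null H1299-neo cells after a 24 h compound exposure at the permissive 32C. Titrations ran up to 46 uM, and AC50s were fitted with the standard Hill equation.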
p53null 39C tox – qHTS Screen for Compounds that Selectively Target Cancer Cells with p53 Mutations: Cytotoxicity of p53 Null Cells at the Nonpermissive Temperature. Potency, µM (doses to about 46.1 µM), without a hit: at the highest dose activity, negative = cell killing, most hits filed as cytotoxic. AID 904, 2007. H1299 p53-null (neo) cells, 39C, ATPlite viability, 24 h. actives 0.97% (n = 55,000);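 note: 0% = DMSO only and -100% = full killing by 100 µM tamoxifen; nearly all actives have a fitted effect of over 50% in size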
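H1299 lung cancer cells, p53-null (H1299-neo) or expressing p53 A138V (H1299-p53A138V), were plated overnight at 37C, then exposed to compounds at up to 46 uM for 24 hr at 39C. Viability was read by ATP-based luminescence.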
S16 viability – Cell viability qHTS assay in S16 Pmp22-F2sN cells. S16 Pmp22-F2sN Schwann cells viability, CellTiter-Glo, 24 h. Potency, µM (top dose mostly 57.5 µM), for the others: at the top dose activity change, negative = cytotoxicity, usual class: cytotoxic. actives 0.48% (n = 43,000); note: nearly all actives have a fitted effect of over 65% in size
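S16 Schwann cells carrying the Pmp22-F2sN reporter, seeded in 1536-well format, were exposed to library compounds for 24 h at 37C. Viability was read as CellTiter-Glo luminescence after 15 min at room temperature.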
PMP22 txn prim – Cell-based coincidence reporter assay to measure PMP22 gene transcription in S16 Pmp22-F2sN cells - Primary screen | S16 Pmp22-F2sN Schwann cells (luciferase reporters placed in the Pmp22 gene), FLuc/NLuc coincidence luminescence, 24 h | Potency, µM (highest dose often 57.5 µM), for inactives: at the highest dose activity change, negative = inhibition, actives largely listed as inhibitors | actives 2% (n = 43,000) | AID 1508649, 2021; active = clear falling dose curves in both reporters; inconclusive = both reporters move, but less clearly or upward; inactive = either reporter flat; the % is the NLuc reporter signal
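qHTS, 1536-well. Cells seeded, compounds added by pin tool, 24 h 37C. Nano-Glo reagent 1 (lysis/FLuc), 10 min RT, read; Stop&Glo, 10 min RT, read NLuc.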
Numbers without * were called inactive; i = inactive; u = inconclusive; x = not tested or not shown. Unless noted, calls come from the whole dose curve; as a rule, active = well fitted curve in the direction sought with a large enough effect; inconclusive = small, poorly fitted or top-dose-only effect, or another doubt; inactive = no such curve, though single readings can be large; an effect the other way counts as inactive or inconclusive. Unless noted, % is set by controls: 0 for no effect and ±100 for the full control effect; potency is the fitted concentration of half-maximal effect.

SMILES | OvCa metastasis | mTORC1 inh | p53null 32C tox | p53null 39C tox | S16 viability | PMP22 txn prim
CC(=O)c1cccc(NC(=O)c2noc3c2CCCC3)c1 | 31.5% | 1.1% | u | u | x | x
O=C(CCC1CCCC1)Nc1ccc(OCC(=O)N2CCOCC2)cc1 | x | x | 14.1µM* | u | x | x
CCCc1nn2cc(-c3ccc(C)c(C)c3)nc2s1 | 4.1% | 0.8% | 7.94µM* | 10µM* | -0.3% | -0.1%
Cc1ccc(CCNc2ncnc3onc(-c4ccc(Cl)cc4)c23)cc1 | i | 1.8% | -5.7% | u | -16.8% | u
N#CC1=C2SCN(C3CCCCC3)CN2C(=O)CC1c1ccc(Cl)cc1 (stereo unspecified) | 1.9% | 6.6% | -0.6% | -12.9% | -0.4% | u
Cc1ccc(C2c3c(-c4ccccc4O)n[nH]c3C(=O)N2CCc2ccccc2)cc1 (stereo unspecified) | u | 16.5µM* | 45.2% | u | -25.2% | u
Cc1ccc(C)c(NC(=O)Cn2c(=O)n(Cc3ccco3)c(=O)c3ccc(C(=O)NC4CCCC4)cc32)c1 | -1.8% | u | 12.7% | 6.2% | 2.0% | u
COc1ccc(-n2ncc3c(NC4CCCC4)ncnc32)cc1 | -0.2% | -18.1% | 5.01µM* | 7.6% | u | u
Cc1cc(F)ccc1NC(=O)C1CCCN(c2nnc(-n3c(C)ccc3C)s2)C1 (stereo unspecified) | 1.6% | -7.1% | -5.3% | -21.3% | 1.1% | u
COc1ccccc1N1CCN(c2ncc3c(n2)CCN(Cc2ccccc2F)C3)CC1 | -1.6% | 6.9% | -2.0% | 0.6% | -3.2% | 0.3%
COc1ccccc1CNC(=O)c1cccc(Nc2nc3ccccc3n3nnnc23)c1 | -12.5% | -1.8% | -10.9% | -27.6% | u | u
COc1ccc(CNC(=O)C2CCN(c3nnc(C)c4c(C)n(-c5ccc(C)cc5)nc34)CC2)cc1 | u | 1.0% | u | 12.6µM* | u | u
CCCN1C(=O)C(Cc2nc3ccccc3c(=O)n2CC)c2cc(Br)ccc21 (stereo unspecified) | i | 14.7µM* | 7.8% | u | u | u
Cc1ccc(Cn2c(=O)n(Cc3ccccc3)c(=O)c3c(C)c(C)sc32)cc1 | i | 2.7% | 0.7% | 18.1% | -8.3% | -5.8%
Cn1c(N2CCCCS2(=O)=O)nc(C(=O)NCc2ccc(F)cc2)c(O)c1=O | -5.0% | x | x | x | x | x
CCOC(=O)c1cc2c(=O)n3ccccc3nc2n(Cc2ccco2)c1=NC(=O)c1c(F)cccc1Cl | -16.0% | -20.8% | -2.0% | -6.9% | u | 15µM*
CCN1CCN(c2cc(C)c3cc(NC(=O)/C=C/c4ccc(C)cc4)ccc3n2)CC1 | u | 18.5µM* | u | u | u | u
CCOC(=O)N[C@@H]1CC[C@@H]2[C@@H](C1)C[C@H]1C(=O)O[C@H](C)[C@H]1[C@@H]2C=Cc1ccc(-c2cccc(F)c2)cn1 | 1.1% | x | x | x | x | x
CN(C)Cc1c(C(=O)NCCOc2ccc(C(=O)NO)cc2)oc2ccccc12 | -11.3% | x | x | x | x | x
CCN(c1ccccc1)S(=O)(=O)c1ccc(NC(=O)c2cc(=O)c3ccc(C)c(C)c3o2)cc1 | 0.9% | -0.1% | 16.0% | 1.7% | -5.6% | -18.2%
CCN(CC)c1cc(C)c2cc(NC(=O)/C=C/c3cc(OC)c(OC)c(OC)c3)ccc2n1 | u | 18.5µM* | u | 22.4µM* | u | u
Cc1ccccc1OCCn1c(=N)n(C(C)C)c2ccccc21 | u | 18.5µM* | 6.8% | u | u | u

Screening results as filed in PubChem.
